Out of some 350,000 compounds screened, about 9,900 (2.8%) were called active. A call without a number means that no potency is given here. Not shown: some 15% with an inconclusive outcome. Calls come from the whole dose curve; as a rule, active = well fitted activation curve with a large enough effect; inconclusive = small, poorly fitted or top-dose-only effect; inactive = no such curve, though single readings can be large or run the other way. Only a selection was taken, and actives are over-represented in it overall.
Potency is the fitted concentration of half-maximal effect.

This assay can be described thus: A quantitative high throughput screen for small molecules that induce DNA re-replication in MCF 10a normal breast cells. Note: nearly all actives have a fitted effect of over 50% in size. To be noted: MCF 10A DNA re-replication, Hoechst nuclear intensity, 48 h; series mostly up to 46.1 µM.
Consider `Cc1ccc(S(=O)(=O)N2CCN(C(=O)CN3C(=O)NC(C)(c4ccc(Cl)cc4)C3=O)CC2)c(C)c1` (configuration not stated), for which the Potency result is “inactive”.
As for `CN(C)S(=O)(=O)c1ccc(C(=O)NCC(C)(C)N2CCOCC2)cc1`, the entry is “inactive”; as for `COc1ccc(C2=NN(c3ccccc3)C(c3cccs3)C2)cc1` (configuration not stated), 3.26 µM (active).
Regarding `COc1ccc2c(c1)C(SCC(=O)NCc1ccccc1)CC(C)(C)O2` (configuration not stated), the Potency result is “inactive”.
Turning to `COc1ccc(-c2cc(C(=O)NCCCN3CCCC3=O)c3ccccc3n2)cc1OC`, the Potency entry is “inactive”.
For the compound `COc1ccc(CNC(=O)CN2C(=O)c3ccccc3S2(=O)=O)cc1`, the Potency result was “inactive”.
On to `O=C(N/N=C\c1cc2c(cc1Cl)OCO2)c1ccc(Br)s1`, for which the Potency was 5.8 µM (active).
In the case of `CN(CCc1ccccc1)C(=O)c1cccc(NC(=O)Cc2ccc([N+](=O)[O-])cc2)c1`, the Potency entry is “inactive”.
For the compound `CC(=O)c1cccc(OCC(=O)OCC(=O)Nc2cc(S(=O)(=O)N3CCCCC3)ccc2C)c1`, the Potency entry was “inactive”.
For the compound `COc1cc(OC)cc(-c2c(C#Cc3ccsc3)c3cc(-c4ccc(SC)cc4)ccc3n2C)c1`, the Potency result was “inactive”.
Turning to `O=C1CCCc2c1nc(-c1cccc(Cl)c1)n2O`, the Potency was 1.46 µM (active).
For the compound `COCCCNC(=O)CC1C[C@H](C(=O)N2CCCCC2)[C@@]2(CCc3ccccc3)c3[nH]c4ccccc4c3CCN2C1=O` (some centres not stated), the Potency result was “inactive”.
As for `Nc1nnc2c(C(F)(F)F)nc3ccccc3n12`, the entry is “inactive”.
For the compound `O=C1C=C(c2cc(C(F)(F)F)cc(C(F)(F)F)c2)C[C@@H](c2ccc3c(c2)OCO3)C1`, the Potency result was “inactive”.
As to `O=C(CSc1nc2ccccc2c(=O)[nH]1)Nc1nc(-c2ccc(Br)cc2)cs1`, the Potency entry is “inactive”.
As to `CCOc1cc(/C=C/C(=O)OCC(=O)NCCN2C(=O)CSC2=O)ccc1OCC(C)C`, the Potency entry is “inactive”.
The result for `CCOC(=O)C1CCN(CC(=O)Nc2ccc(OC)c(S(=O)(=O)N3CCCCC3)c2)CC1` reads “inactive”; that for `O=C(O[C@H]1[C@H](Cc2ccccc2)NS(=O)(=O)[C@H]2C[C@@H]3C=C[C@]12O3)c1ccc([N+](=O)[O-])cc1`, “inactive”; that for `COc1ccccc1CNC(=O)c1cc(=O)c2ccccc2o1`, “inactive”.
As for `CC1CCCCC1NCC(=O)Nc1ccccc1C(=O)Nc1ccccc1` (configuration not stated), the entry is “inactive”.
As to `CC(C)Sc1nc(N)nc2c1ncn2C1OC(CO)C(O)C1O` (configuration not stated), the Potency result was “inactive”.
As for `O=C(COc1ccccc1F)NNC(=O)c1cc(Br)ccc1Cl`, the Potency result was “inactive”.
Take `COc1ccc(-c2cc3ccc(OCc4nn[nH]n4)cc3oc2=O)cc1`: the Potency result was “inactive”.
As for `COc1ccc(C(=O)NCc2ccc(C)cc2)cc1S(=O)(=O)N1CCCC1`, the entry is “inactive”; as for `CC(C)(C)OC(=O)N1CCC(NC(=O)c2[nH]cnc2C(=O)N[C@@H](Cc2ccccc2)C(=O)OCc2ccccc2)CC1`, 14.6 µM (active).
As for `CCc1ccccc1NC(=O)CN(C)C(=O)c1cc(C2CC2)nn1-c1ccccc1`, the entry is “inactive”; as for `COc1cc(NS(=O)(=O)c2ccc3ccccc3c2)c2ncccc2c1`, 5.17 µM (active); as for `Cc1cccc(CS(=O)(=O)c2ncc(Cl)c(C(=O)Nc3ccc(F)cc3)n2)c1`, “inactive”.
For the compound `NC(=O)c1ncn([C@@H]2O[C@H](CNCc3cnc(N4CCOCC4)s3)[C@@H](O)[C@H]2O)n1`, the Potency result is “inactive”.
As for `CCOC(=O)c1sc(NC(=O)CSc2ncccn2)c(C#N)c1C`, the Potency is 14.6 µM (active).
The result for `O=C(CSc1nc2ccccc2c(=O)n1Cc1ccc(F)cc1)NCC1CCCO1` (configuration not stated) reads “inactive”; that for `COc1ccc(C)cc1S(=O)(=O)N1CCN(S(=O)(=O)c2cc(C(=O)O)ccc2C)CC1`, “inactive”; that for `Cc1nnc(NC(=O)/C=C/c2ccco2)s1`, “inactive”.
As for `CCOc1ccc(NC(=O)CN(C)C(=O)CCSc2ccc(F)cc2)cc1OCC`, the entry is “inactive”; as for `O=C(Nc1ccccc1)c1nnsc1S(=O)(=O)c1ccc(Cl)cc1`, 13 µM (active); as for `CCN(CC)c1ccc(/C=N/Nc2nc(C)cc(C)n2)c(O)c1`, 18.4 µM (active).
For the compound `CCCn1c(C)cc(C(=O)COC(=O)c2c(C)nn(-c3ccccc3)c2C)c1C`, the Potency is 9.2 µM (active).
With `CSc1ccc(Cl)c(C(=O)OCC(=O)N2CCNC2=O)c1`, the Potency entry is “inactive”.
`COc1ccc(C(=O)Nc2ccccc2C(=O)NCc2ccco2)cc1`: the Potency entry was “inactive”.
On to `CCCCOC(=O)Cn1c(=N)n(CCN(CC)CC)c2ccccc21`, for which the Potency entry is “inactive”.
On to `COc1ccc(C(CNC(=O)c2cc(S(=O)(=O)Nc3cccc(C)c3)ccc2C)N2CCCC2)cc1` (configuration not stated), for which the Potency result was “inactive”.
The result for `O=C(NCCc1ccccc1)c1c[nH]c2ccc(F)cc2c1=O` reads “inactive”; that for `CCN(CC(=O)NCc1ccc(F)cc1)S(=O)(=O)c1ccc(Cl)s1`, “inactive”.
`C#CCOCCOCCOCCNc1nc(N2CCOCC2)nc(N2CCN(C(=O)[C@H](Cc3ccc(O)cc3)n3cc(CCO)nn3)CC2)n1`: the Potency result is “inactive”.
Regarding `O=C(Nc1ccc2ccccc2c1[N+](=O)[O-])c1ccccc1`, the Potency entry is “inactive”.
For the compound `CCn1c(=O)cc(OCC(=O)NCCCN2CCN(c3cccc(Cl)c3)CC2)c2ccccc21`, the Potency entry was “inactive”.
`CC1CC(C)CN(CC(=O)N2c3ccccc3CCc3ccccc32)C1` (configuration not stated): the Potency result is “inactive”.
`CC(C)(C)OC(=O)c1c(N)n(CCCN2CCCC2=O)c2nc3ccccc3nc12`: the Potency result is “inactive”.
With `Cn1cc(/C=C/c2nc3ccccc3c(=O)n2-c2cccc([N+](=O)[O-])c2)c2ccccc21`, the Potency entry is “inactive”.
As for `COc1ccc(-c2nn(-c3ccccc3)cc2/C=C2/SC(=S)N(CCCC(=O)O)C2=O)c(C)c1`, the entry is “inactive”; as for `CC1C(C)N(C(=O)CCl)c2ccccc2N1C(=O)CCl` (configuration not stated), 7.31 µM (active).
For the compound `CCOC(=O)c1c(-c2ccccc2)oc2cc(Br)c(O)c(C=O)c12`, the Potency was 2.91 µM (active).
With `COc1ccc(Cl)cc1NC(=O)CN(C)CC(=O)Nc1ccc2c(c1)OCO2`, the Potency entry was “inactive”.
As for `CCc1c(C)sc(NC(=O)/C=C/c2ccc3c(c2)OCO3)c1C(=O)OC`, the Potency was 5.8 µM (active).
In the case of `COc1ccc(N2CCN(C(C)=C3C(=O)c4ccccc4C3=O)CC2)cc1`, the Potency entry is “inactive”.
On to `CCN1CCC2(CC1)N=C(c1ccc(F)cc1)C(=S)N2C(=O)c1ccc(C)cc1`, for which the Potency was 13 µM (active).
As for `Cc1ccc(CCNC(=O)c2ccc3nc4ccccc4c(=O)n3c2)cc1`, the entry is “inactive”; as for `Cn1nc(-c2ccccc2)c(CO)c1Sc1ccccc1`, “inactive”.
Consider `COc1ccc(CN(C)C(=O)Cc2c[nH]c3ccccc23)c(OC)c1OC`, for which the Potency result was “inactive”.
Regarding `COc1ccc(-c2nc(CS(=O)CC(=O)NCc3ccccn3)c(C)o2)cc1` (configuration not stated), the Potency entry was “inactive”.
For `COc1ccccc1CSc1ncc(-c2ccc([N+](=O)[O-])cc2)[nH]1`, the Potency was 11.6 µM (active).
As for `NC(=S)NN=C1CCCC(C(F)(F)F)C1` (configuration not stated), the entry is “inactive”; as for `COc1cccc(CNC(=O)Cc2csc(Nc3nc(=S)[nH]c4ccccc34)n2)c1`, “inactive”.
The result for `COC(=O)c1ccc(CNC(=O)Cn2cc(C)c(=O)[nH]c2=O)cc1` reads “inactive”; that for `CC(=O)c1c(C)[nH]c(C(=O)COC(=O)c2cccs2)c1C`, “inactive”; that for `O=Cc1c(N2CCN(c3cccc(Cl)c3)CC2)nc2ccccn2c1=O`, “inactive”.
Turning to `Cc1nnc(OCC(=O)NCCC2=CCCCC2)c2ccccc12`, the Potency is 20.6 µM (active).
As for `Cc1cccc(NC(=O)c2sc(-c3ccccc3)nc2-c2ccc([N+](=O)[O-])cc2)c1`, the entry is “inactive”; as for `Cc1cccc(C)c1Nc1nnc(SCC(=O)NCCCN2CCCC2=O)s1`, “inactive”; as for `CCOc1ccccc1Nc1nnc(SCC(=O)NCC2CCCO2)s1` (configuration not stated), “inactive”.
Turning to `NC(=O)Nc1ccc(C(=O)OCC(=O)NC2CCCc3ccccc32)cc1` (configuration not stated), the Potency result is “inactive”.
The result for `Cc1nc(Nc2ccccc2C)c2cnn(C)c2n1` reads “inactive”; that for `O=C(NCCSCc1ccccc1)c1ccc(Cl)c(S(=O)(=O)N2CCOCC2)c1`, “inactive”; that for `O=C(NCc1ccccc1CN1CCCC1)c1cccc(S(=O)(=O)Nc2ccc(F)cc2)c1`, “inactive”.
Consider `CCOc1ccc(-c2cc(C(=O)N/N=C/c3ccc(O)cc3)c3ccccc3n2)cc1`, for which the Potency is 2.06 µM (active).
As to `CC(Nc1ccc([N+](=O)[O-])cc1[N+](=O)[O-])c1ccccc1` (configuration not stated), the Potency entry was “inactive”.
As for `COC(=O)c1ccc(CNC(=O)c2ccc(S(=O)(=O)N3CCCCCC3)cc2)cc1`, the Potency result is “inactive”.
As for `COc1ccc(-c2nc3c(s2)CCc2onc(-c4ccc(Br)cc4)c2-3)cc1`, the entry is “inactive”; as for `CC(=O)c1c(C)oc2ccc(NS(=O)(=O)c3ccc(C(=O)O)cc3)cc12`, “inactive”.
In the case of `S=C(NCc1ccco1)NCc1ccccc1Cl`, the Potency result is “inactive”.
Regarding `CCC(C)C(N=C1NS(=O)(=O)c2ccccc21)C(=O)N1CCC(C)CC1` (configuration not stated), the Potency result is “inactive”.
As for `COc1cc2ccccc2cc1C(=O)Nc1ccc(NC(=O)c2cccs2)cc1`, the entry is “inactive”; as for `O=S(=O)(NCCOc1cccc2cccnc12)c1ccc(F)cc1`, 10.3 µM (active); as for `O=C(c1ccc(Cl)nc1)N1CCN(S(=O)(=O)c2ccc3c(c2)OCCO3)CC1`, “inactive”.
Regarding `CCOc1ccccc1/C=N/Nc1nc2ccccc2o1`, the Potency entry is “inactive”.
For the compound `CCOc1ncccc1C(=O)Nc1ccc2c(c1)OCCO2`, the Potency result is “inactive”.
As for `Cc1ccccc1NC(=O)Cn1c(=O)n(CC2CCCO2)c(=O)c2ccccc21` (configuration not stated), the entry is “inactive”.
As for `CCOC(=O)c1sc2nc(SC)nc(-c3ccccc3)c2c1N`, the entry is “inactive”; as for `CCCC(NCC(=O)Nc1ccccc1C(=O)NC1CC1)c1ccccc1` (configuration not stated), “inactive”; as for `Cc1ccc(NC(=O)CC2S/C(=N/N=C3\CCCc4ccccc43)NC2=O)cc1` (configuration not stated), 14.6 µM (active).
As for `O=C(c1cccc(S(=O)(=O)N2CCCCCC2)c1)N1CCN(Cc2ccccc2)CC1`, the entry is “inactive”; as for `O=C(Nc1cccc(-c2nc3ccccc3[nH]2)c1)c1ccc(C(=O)Nc2cccc(-c3nc4ccccc4[nH]3)c2)cc1`, “inactive”; as for `Cc1cccc(NC(=O)C2CCCN2S(=O)(=O)c2ccc(F)cc2)c1C` (configuration not stated), “inactive”.
On to `Cc1ccc(NC(=O)C(C)OC(=O)C2CC3CCCC(C2)C3=O)cc1S(=O)(=O)N1CCOCC1` (configuration not stated), for which the Potency entry is “inactive”.
As for `Nc1cc(N)nc(SCC(=O)Nc2cccc(S(=O)(=O)N3CCCCC3)c2)n1`, the entry is “inactive”.
Regarding `N=C1c2ccccc2-c2ccccc21`, the Potency result was “inactive”.
On to `CCCN(CC(=O)Nc1ccccc1C)C(=O)c1ccc2[nH]c3c(c2c1)CC(C)CC3` (configuration not stated), for which the Potency was 1.3 µM (active).

These data come from PubChem BioAssay AID624296 (National Center for Advancing Translational Sciences (NCATS), 2012).
